Source: PubChem BioAssay
This is a sample that favours compounds with a hit; in the whole collection about 4.4% have one here.
D1 agonist: Allosteric Agonists of the Human D1 Dopamine Receptor: qHTS | 1% of 360,000 active | D(1A) dopamine receptor (Homo sapiens), P21728 | HEK293 T-REx D1 cells, calcium flux, agonist mode | activation, % at 2 µM; in the data active means activation above about 30%; further: 0% is about no effect
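Tetracycline-induced HEK293 TREx D1 cells, force-coupled to calcium signalling, were dye-loaded with a no-wash calcium kit. Compound was pin-added after a 10 s baseline. Fluorescence was read kinetically at 1 cycle/s for 180 s, with calcium rises flagged as agonism.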
TRHR enhancer-1: qHTS for Small Molecule Agonists and Allosteric Enhancers of Human TRH Receptor: Primary Screen for Enhancers. Thyrotropin-releasing hormone receptor (Homo sapiens), P34981. TRHR cells, fluo-8 calcium fluorescence, EC20 TRH enhancement. enhancement, % at 2 µM. 0.66% of 360,000 active. AID 493056, 2011; in the data active means enhancement above about 30%; further: 0% is about no effect
Target sequence (P34981 whole entry, looked up): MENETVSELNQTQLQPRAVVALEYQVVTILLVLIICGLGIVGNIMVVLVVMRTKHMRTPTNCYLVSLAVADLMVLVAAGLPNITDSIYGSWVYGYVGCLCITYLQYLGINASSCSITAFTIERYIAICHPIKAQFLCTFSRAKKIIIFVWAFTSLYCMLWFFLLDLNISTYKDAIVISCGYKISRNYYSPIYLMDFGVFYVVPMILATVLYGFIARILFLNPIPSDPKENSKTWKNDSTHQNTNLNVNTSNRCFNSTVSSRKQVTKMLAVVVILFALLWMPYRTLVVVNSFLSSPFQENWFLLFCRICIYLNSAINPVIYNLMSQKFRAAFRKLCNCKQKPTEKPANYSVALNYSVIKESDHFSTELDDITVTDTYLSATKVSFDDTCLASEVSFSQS
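TRHR-expressing cells loaded with fluo-8 calcium dye were read kinetically (ex 480/em 530) during compound addition, then stimulated with an EC20 of TRH (10 nM final). Enhancement of the Gq-mediated intracellular calcium response was scored.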
USP1 inh: Inhibitors of USP1/UAF1: Primary Screen; Ubiquitin carboxyl-terminal hydrolase 1 (Homo sapiens), O94782; recombinant USP1/UAF1, Ub-Rhodamine cleavage fluorescence; Potency, µM (series often up to 57.1 µM), for the others: at the highest dose activity change, negative = inhibition, hits mostly inhibitors; 0.23% of 390,000 active; AID 743255, 2014; further: potency means the concentration at half of the fitted maximal effect; on the % scale 0 is the no-effect control and ±100 the full control effect; nearly all actives have a fitted effect of over 60% in size
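High-throughput fluorogenic screen: 1nM USP1/UAF1 complex, Ub-Rho substrate 150nM final, 50mM HEPES pH 7.8 with 0.5mM EDTA, 0.1 mg/ml BSA, 1mM TCEP and 0.01% Tween-20.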
D1 antagonist: Antagonist of Human D 1 Dopamine Receptor: qHTS; HEK293 TREx D1 cells, calcium flux, dopamine EC80; stronger effect = lower value; activity change, negative = inhibition, % at 10 µM; 3.2% of 360,000 active; AID 504652, 2011; in the data active means activity change below about -30%; further: on the % scale 0 is the no-effect control and ±100 the full control effect
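Kinetic fluorescence of a calcium dye serves as the read-out. D1-expressing Hek293 Trex cells, induced overnight at 30 C, are exposed to compound for 180 s before an EC80 dopamine addition, then read 180 s further.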
TRHR agonist-1: qHTS for Small Molecule Agonists and Allosteric Enhancers of Human TRH Receptor: Primary Screen for Agonists. AID 493084, 2011. activation, % at 2 µM. TRHR cells, calcium flux fluo-8, FDSS agonist mode. 0.18% of 360,000 active; in the data active means activation above about 30%; further: 0% is about no effect
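In this calcium-flux screen, cells bearing human TRHR are dye-loaded with fluo-8, baselined for 10 cycles, then exposed to library compounds; positive kinetic calcium responses during the agonist phase mark hits, with TRH as control.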
D1 potentiator: Potentiators of Human D1 Dopamine Receptor: qHTS | D(1A) dopamine receptor (Homo sapiens), P21728 | HEK293 TREx D1 cells, calcium flux, dopamine EC20 potentiation | potentiation, % at 10 µM | AID 504651, 2011 | 0.036% of 360,000 active; in the data active means potentiation above about 30%; further: 0% is about no effect
TRHR enhancer-2: qHTS for Small Molecule Agonists and Allosteric Enhancers of Human TRH Receptor: Confirmation Screen for Enhancers; shares compounds with TRHR enhancer-1; TRH receptor cell assay, enhancer confirmation qHTS; activity change, negative = inhibition, % at 46.1 µM; 970 tested, under 10 active;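 further: compound effect scored on response to added TRH at EC20 of 10 nM; 0% is about no effect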
TRHR agonist-2: qHTS for Small Molecule Agonists and Allosteric Enhancers of Human TRH Receptor: Confirmation Screen for Agonists; TRHR-expressing cells, agonist activation read-out; 8% of 970 active; shares compounds with TRHR enhancer-1; AID 493078, 2011; Potency, µM (series often up to 46.1 µM), without a hit: top-dose activation, usual class: activators; further: potency means the concentration at half of the fitted maximal effect; 0% is about no effect; nearly all actives have a fitted effect of over 75% in size
* = called active by the depositor; ? = inconclusive; . = not tested or not shown. Unless noted, the call rests on the fitted dose curve; in most records, active means well fitted curve in the direction sought with a large enough effect; inconclusive means small, poorly fitted or top-dose-only effect, or another doubt; inactive means no such curve, though single readings can be large; an effect the other way counts as inactive or inconclusive.

SMILES	D1 agonist	TRHR enhancer-1	USP1 inh	D1 antagonist	TRHR agonist-1	D1 potentiator	TRHR enhancer-2	TRHR agonist-2
CCC(C)N1CC(=O)N2C(c3ccc(OC)cc3OC)c3[nH]c4ccccc4c3C[C@H]2C1=O (some centres not stated)	0	75*	-11%	13	-1	2	1	-1%
Cc1cccc(/C=c2\s/c(=C\C(=O)C(C)(C)C)[nH]c2=O)c1	1	6	?	-13	0	3	.	.
CCCCNC(=O)c1cn(-c2ccc(OCC)cc2)c(=O)c2cc(OC)c(OC)cc12	2	47*	1%	12	1	-5	5	1%
Cc1cc(=O)oc2c(CN3CCCC3)c(O)c(Cl)cc12	17	59*	-13%	-12	-2	-3	-12	3%
O=C(NC1CCCCCC1)c1ccc(=O)n(Cc2ccccc2)n1	4	55*	-13%	-24	0	-3	-4	0%
OC1CC2CCC(C1)N2CCCN1c2ccccc2Sc2ccc(Cl)cc21 (configuration not stated)	.	.	-7%	.	.	.	.	.
Cc1nn2c(=O)cc(COC(=O)c3cccc(NC(=O)c4ccc(F)cc4)c3)nc2s1	-2	2	-4%	3	1	0	.	.
COC(=O)COc1ccc(S(=O)(=O)Nc2cc([N+](=O)[O-])ccc2C)cc1	5	45*	-28%	0	0	-5	4	-1%
COc1nc(N)nc(CC(=O)C2CC2)n1	3	62*	-13%	-3	0	-5	-2	-1%
COc1ccc(OC)c(NC(=O)c2c(NCc3ccc(N(C)C)cc3)sc3c2CCCC3)c1	1	4	-18%	5	0	2	.	.
O=C(Nc1nnc(-c2ccco2)o1)c1ccc(Cl)s1	1	1	-18%	-10	-1	-7	.	.
Cc1c(NC(=O)C(C)OC(=O)c2c3c(nc4ccccc24)CCC3)c(=O)n(-c2ccccc2)n1C (configuration not stated)	1	49*	-5%	-7	-1	3	-6	-1%
O=C(N/N=C/c1coc2ccccc2c1=O)c1cccc([N+](=O)[O-])c1	1	61*	-19%	-1	0	-8	?	3%
CC(=O)Nc1cccc(NC(=O)Cc2cccs2)c1	1	-4	-13%	-6	1	-3	.	.
O=C(CCCc1ccccc1)Nc1ccccc1[N+](=O)[O-]	1	-5	-9%	-3	0	3	.	.
CCN(CC(=O)Nc1c(F)cccc1F)C(=O)c1cccc(S(=O)(=O)N2CCCCCC2)c1	1	42*	-9%	-5	0	-10	-3	1%
CCOc1ccc(NC(=O)CN(C)S(=O)(=O)c2ccc3c(c2)c(=O)n(C)c(=O)n3C)cc1	-1	-2	-3%	-25	0	-2	.	.
O=C(Cn1c(=O)nc(-c2ccccc2)c2cc(Cl)ccc21)N1CCN(c2ccccc2F)CC1	-1	2	?	-21	-1	1	.	.
Cc1ccc(-c2nnc(Nc3ccc(O)cc3)c3ccccc23)cc1S(=O)(=O)N1CCN(C)CC1	0	8	-21%	1	0	-1	.	.
CC(CCc1ccccc1)NC(=O)Cn1cccc1C(=O)c1ccccc1 (configuration not stated)	1	46*	-22%	18	-1	-4	?	3%
